# KB-V1 cytotox = kills drug-selected multidrug resistant KB-V1 cells. KB-V1 MDR cells viability, CellTiter-Glo, 72 h. Potency, µM (highest dose often 46.1 µM), most hits filed as cytotoxic. hit rate 3.4% among 400,000. AID 1347076; note: potency is the fitted concentration of half-maximal effect; nearly all actives have a fitted effect of over 60% in size
#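 Readout: CellTiter-Glo luminescence, 10 min after addition. Cells: KB-V1 MDR subline, 72 h at 37 degrees C with compound. Analysis: corrected, normalized data fitted to concentration-effect curves.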
# HT1080-NT tox = kills 2HG-producing HT-1080-NT fibrosarcoma cells; HT-1080-NT fibrosarcoma viability, CellTiter-Glo ATP luminescence, 48 h; Potency, µM (top dose mostly 46.1 µM), for the others: at the top dose activity, negative = less viability, actives largely listed as cytotoxic; hit rate 1.6% among 360,000;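 note: NT is the 2HG producing partner of a matched IDH1 knockdown line; potency is the fitted concentration of half-maximal effect; 0% = DMSO-treated cells and -100% = media-only wells without cells; nearly all actives have a fitted effect of over 55% in size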
#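 HT-1080-NT; 750 cells/well; 5% FBS RPMI; 48 h compound, 37 degrees C; CellTiter-Glo luminescence; curve fitting and curve-class assignment.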
# HT1080 IDH1KD tx = kills HT-1080 cells with IDH1 knockdown; HT-1080 IDH1 knockdown viability, ATP luminescence, 48 h; Potency, µM (titrated, usually from 46.1 µM), for the others: at the top dose activity, negative = toxicity, actives largely listed as cytotoxic; hit rate 2% among 360,000; AID 686971;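 note: potency is the fitted concentration of half-maximal effect; 0% = DMSO wells and -100% = cell-free medium wells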
#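 Assay cells: HT-1080 with IDH1 knockdown, 750 per well, RPMI/5% FBS. Exposure: 48 h at 37 °C following 2 h pre-incubation. Read: CellTiter-Glo luminescence; fitted concentration-response, curve class assigned.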
# KB-3-1 cytotox = kills parental KB-3-1 adenocarcinoma cells; KB-3-1 viability, CellTiter-Glo ATP luminescence, 72 h; hit rate 1.4% among 400,000; AID 1347075; Potency, µM (series often up to 46.1 µM), most hits filed as cytotoxic; note: potency is the fitted concentration of half-maximal effect; nearly all actives have a fitted effect of over 60% in size
#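 Cytotoxicity in the drug-sensitive parental line KB-3-1 was scored as loss of CellTiter-Glo luminescence following 72 h incubation with compound. Values come from curve fitting of normalized concentration-response data.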
# IL-1B inflam inh = inflammasome signaling inhibition, IL-1 beta readout. activity change, % at 57.5 µM. hit rate 4.7% among 360,000. THP-1 LPS/ATP IL-1B secretion, AlphaLISA, 16 h; active compounds read low; in the data active = activity change below about -50%; inconclusive = mostly about -30% to -49%
#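 THP-1 cells pretreated 1 hr with compounds (up to 57.5 uM final), then stimulated with LPS (250 ng/mL final) plus ATP (1.25 mM final); secreted IL-1B measured by AlphaLISA after 16 hr, decreased signal indicating inhibition.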
# An asterisk follows results filed as active; i = inactive; ? = inconclusive; . = no result given; ! = not confirmed by another sample; [ ] = dose if it differs, or a comment. Rows were chosen to be rich in hits. Some 8.8% of all compounds tested hit in one or more screens of this group. Unless noted, calls come from the whole dose curve; as a rule, active = well fitted curve in the direction sought with a large enough effect; inconclusive = small, poorly fitted or top-dose-only effect, or another doubt; inactive = no such curve, though single readings can be large; an effect the other way counts as inactive or inconclusive. Unless noted, % is set by controls: 0 for no effect and ±100 for the full control effect.
SMILES,KB-V1 cytotox,HT1080-NT tox,HT1080 IDH1KD tx,KB-3-1 cytotox,IL-1B inflam inh
O=C(N/N=C\c1ccc(COc2ccc([N+](=O)[O-])cc2)o1)c1ccc(Cl)cc1,i,-14.7%,-25.9%,i,-60.0*
CN1/C(=C\C(=O)c2cccnc2)C(C)(C)c2ccccc21,?,22.0%,20.8%,i,13.7
N#Cc1ccc(NC(=O)c2ccc3c(c2)nnn3C2CCCC2)cc1,i,.,.,i,.
O=C1C(=C(c2ccccc2)N2CCOCC2)Cc2ccccc21,?,14.6µM*,4.61µM*,7.31µM*,-104.4*
O=C(NCc1ccc(F)cc1)C(=O)NCC1OCCN1C(=O)c1cccs1 (stereo not drawn),i,14.5%,17.1%,i,-0.3
O=C(COc1ccc(Cl)cc1Br)N1CCN(c2ncccn2)CC1,i,-1.9%,-7.8%,i,-9.0
COc1ccc(/C=C2/SC(=S)N(CCC(=O)N3CCN(C)CC3)C2=O)cc1,i,-1.8%,-6.1%,?,-83.9*
COc1ccc(CCN2C(=NC(C)=O)SC3CS(=O)(=O)CC32)cc1OC (stereo not drawn),i,16.8%,13.0%,i,42.3
COc1ccc(C(C(=O)NCc2ccccc2)N(C(=O)c2snc(C(N)=O)c2N)c2ccccc2OC)cc1 (stereo not drawn),i,-11.9%,-9.0%,?,-54.5*
Cc1oc2ccc(O)c(CN(C)C)c2c1C(=O)c1ccccc1,i,-3.3%,-1.7%,i,-19.3
COC(=O)c1cc(NC(=O)CC(=O)c2cccc(N)c2)cc(C(=O)OC)c1,i,?,20.6µM*,i,5.5
O=C(CCl)N1N=C(c2ccco2)CC1c1ccco1 (stereo not drawn),?,25.9µM*,?,?,-99.2*
CCN(CC)c1ccc2cc(-c3nc(-c4ccc(OC)cc4)cs3)c(=O)oc2c1,18.4µM*,6.7%,9.7%,i,82.0
CN1CCN(C(=O)CCCN2C(=O)/C(=C/c3ccc(Cl)cc3)SC2=S)CC1,?,0.6%[9.24 µM],-12.6%,?,-3.6
COCCN(CC(=O)NC1CCCCC1)C(=O)/C=C/C(=O)c1ccc(OC)cc1O,?,23.1µM*,?,18.4µM*,-101.2*
Cc1cc(C)cc(N2C(=O)CC(Sc3nnnn3-c3ccccc3)C2=O)c1 (stereo not drawn),i,7.08µM*,2.51µM*,i,-17.2
Nc1ncccc1OCc1cccc(C(F)(F)F)c1,?,-5.7%,-7.2%,?,-50.8*
COC(=O)C1=C(C(=O)OC)[C@@H]2N(Cc3ccccc3)c3ccccc3[C@@]23C[C@@H](CO)N(C(=O)NC2CCCC2)C3=N1,?,4.2%,15.5%,i,25.0
COc1cc(/C=C(\C#N)C(=O)N2CCOCC2)cc(Br)c1O,i,7.1%,3.9%,i,18.4
CCCCn1c(NC(=O)c2ccccc2)c(C#N)c2nc3ccccc3nc21,5.17µM*,8.91µM*,?,?,-22.7
O=C1Nc2ccccc2N(C(=O)c2c(F)cccc2F)C1c1nc2ccccc2[nH]1 (stereo not drawn),i,-29.5%,?,i,19.4
CCOC(=O)c1cc(-c2ccc(C)cc2)n(CC(=O)Nc2ccccc2F)c1C,?,.,.,i,.
CC(=O)Nc1nc(C)c(-c2csc(Nc3ccccn3)n2)s1,i,-28.4%,?,?,-78.9*!
Cc1ccc(NC(=O)c2ccc(F)cc2)cc1S(=O)(=O)N1CCCCCC1,i,-16.3%,-12.9%,i,?
Cn1ccnc1COc1ccc(C=O)cc1,?,8.5%,2.0%,i,16.5
COc1ccccc1CCn1cnc(-c2ccc(OC)c(OC)c2)c1C(C)C,i,23.1µM*,?,?,-51.3*
COc1ccc(S(=O)(=O)n2nc(OCc3cccs3)cc2N)cc1,20.6µM*,-2.2%,1.7%,i,40.4
COc1ccc(C2(C)NC(=O)N(CC(=O)NCCC3=CCCCC3)C2=O)cc1OC (stereo not drawn),i,-8.3%,-0.6%,i,-11.8
CC1(C)CC(=O)C2=C(C1)NC1=C(C(=O)c3ccccc31)C2c1ccc(Cl)cc1 (stereo not drawn),14.6µM*,-13.7%,18.4µM*,?,-54.2*
